Measured values: PubChem BioAssay AID1159580 (chemical genetic matrix, 2015)
Among all 5,500 compounds or so, about 2,000 (36%) were called active. Not shown: some 18% with an inconclusive outcome. No stated cut-off is given here; in the data, active means normalized growth mostly below about 0.91 (no sharp cut-off); inconclusive means no clear call, values can overlap the other calls; inactive means mostly above about 0.92. The list shows a part of the results.

Assay: chemical genetic growth profiling, strain panel (AID 1159580);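 further: tested at 20 µM; growth read once vehicle control cultures reached saturation at 30 °C; 1 = growth at the plate median or of vehicle wells; lower values mean less growth of the strain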
Details: S. cerevisiae deletion strains, growth OD

Measured: normalized growth

Nc1ncnc2c1ncn2[C@@H]1O[C@H](C(=O)NC2CC2)[C@H](O)C1O (some centres undefined)
inactive: locus YAL013W, strain DEP1, active compounds read low 1 | locus YAL040C, strain CLN3, active compounds read low 0.986 | locus YCL061C, strain MRC1 (second series), active compounds read low 1 | locus YER002W, strain NOP16, active compounds read low 1 | locus YGR078C, strain PAC10, active compounds read low 1.01 | locus YMR263W, strain SAP30, active compounds read low 0.986 | locus YMR307W, strain GAS1, active compounds read low 1.04 | locus YNL128W, strain TEP1, active compounds read low 0.998 | locus YNL153C, strain GIM3, active compounds read low 1.03 | locus YNL175C, strain NOP13, active compounds read low 1 | locus YNL197C, strain WHI3, active compounds read low 0.986 | locus YNL224C, strain SQS1, active compounds read low 1.01 | locus YOR083W, strain WHI5 (second series), active compounds read low 1.01 | locus YPL055C, strain LGE1, active compounds read low 1
